Assay outcomes (PubChem)
D1 PAM – Potentiators of Human D1 Dopamine Receptor: qHTS | D(1A) dopamine receptor (Homo sapiens), P21728 | HEK293 TREx D1 cells, calcium flux, dopamine EC20 potentiation | potentiation, % at 10 µM | actives 0.036% (n = 360,000) | AID 504651, 2011; in the data active = potentiation above about 30%; note: 0% is about no effect
Target sequence (P21728 whole entry, looked up): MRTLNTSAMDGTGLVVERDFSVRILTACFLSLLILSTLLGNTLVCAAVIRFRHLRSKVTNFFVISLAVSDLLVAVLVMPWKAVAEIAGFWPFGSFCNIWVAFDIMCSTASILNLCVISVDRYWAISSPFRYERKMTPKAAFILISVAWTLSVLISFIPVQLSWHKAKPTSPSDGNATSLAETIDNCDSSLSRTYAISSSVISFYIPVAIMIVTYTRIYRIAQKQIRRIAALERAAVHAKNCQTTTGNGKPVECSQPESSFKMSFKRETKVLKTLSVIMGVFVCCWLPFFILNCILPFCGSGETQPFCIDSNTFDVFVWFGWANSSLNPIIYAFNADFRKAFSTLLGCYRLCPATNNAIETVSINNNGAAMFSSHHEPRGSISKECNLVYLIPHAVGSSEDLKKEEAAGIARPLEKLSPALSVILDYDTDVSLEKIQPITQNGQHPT
D1 antagonist – Antagonist of Human D 1 Dopamine Receptor: qHTS | AID 504652, 2011 | actives 3.2% (n = 360,000) | activity change, negative = inhibition, % at 10 µM | D(1A) dopamine receptor (Homo sapiens), P21728 | HEK293 TREx D1 cells, calcium flux, dopamine EC80; stronger effect = lower value; in the data active = activity change below about -30%; note: % is set by controls: 0 for no effect and ±100 for the full control effect
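Using tetracycline-induced force-coupled D1 Hek293 cells and a calcium dye, signals were followed for 180 s after compound, then for 180 s after EC80 dopamine, to detect inhibitors.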
TRHR enhancer-1 – qHTS for Small Molecule Agonists and Allosteric Enhancers of Human TRH Receptor: Primary Screen for Enhancers; enhancement, % at 2 µM; actives 0.66% (n = 360,000); Thyrotropin-releasing hormone receptor (Homo sapiens), P34981; TRHR cells, fluo-8 calcium fluorescence, EC20 TRH enhancement; AID 493056, 2011; in the data active = enhancement above about 30%; note: 0% is about no effect
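TRHR-expressing cells loaded with fluo-8 calcium dye were read kinetically (ex 480/em 530) during compound addition, then stimulated with an EC20 of TRH (10 nM final). Enhancement of the Gq-mediated intracellular calcium response was scored.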
TRHR agonist-1 – qHTS for Small Molecule Agonists and Allosteric Enhancers of Human TRH Receptor: Primary Screen for Agonists. Thyrotropin-releasing hormone receptor (Homo sapiens), P34981. activation, % at 2 µM. TRHR cells, calcium flux fluo-8, FDSS agonist mode. actives 0.18% (n = 360,000); note: 0% is about no effect
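Read-out: compound-evoked intracellular calcium rise in TRHR cells, fluo-8 dye, kinetic FDSS fluorescence at 1 s/cycle following a 10-cycle baseline. Cells cultured overnight before dye loading (30 min–1.5 h, RT).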
D1 ag – Allosteric Agonists of the Human D1 Dopamine Receptor: qHTS | AID 504660, 2011 | D(1A) dopamine receptor (Homo sapiens), P21728 | actives 1% (n = 360,000) | activation, % at 2 µM | HEK293 T-REx D1 cells, calcium flux, agonist mode; note: 0% is about no effect
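Tetracycline-induced HEK293 TREx D1 cells, force-coupled to calcium signalling, were dye-loaded with a no-wash calcium kit. Compound was pin-added after a 10 s baseline. Fluorescence was read kinetically at 1 cycle/s for 180 s, with calcium rises flagged as agonism.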
TRHR enhancer-2 – qHTS for Small Molecule Agonists and Allosteric Enhancers of Human TRH Receptor: Confirmation Screen for Enhancers. TRH receptor cell assay, enhancer confirmation qHTS. 970 tested, under 10 active. AID 493076, 2011. activity change, negative = inhibition, % at 46.1 µM. shares compounds with TRHR enhancer-1; active = well fitted curve in the direction sought with a large enough effect; inconclusive = small, poorly fitted or top-dose-only effect, or another doubt; inactive = no such curve, though single readings can be large; an effect the other way counts as inactive or inconclusive;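 note: compound effect scored on response to added TRH at EC20 of 10 nM; 0% is about no effect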
TRHR agonist-2 – qHTS for Small Molecule Agonists and Allosteric Enhancers of Human TRH Receptor: Confirmation Screen for Agonists. actives 8% (n = 970). TRHR-expressing cells, agonist activation read-out. Potency, µM (titrated, usually from 46.1 µM), for inactives: at the top dose activation, actives largely listed as activators. AID 493078, 2011. shares compounds with TRHR enhancer-1; active = well fitted curve in the direction sought with a large enough effect; inconclusive = small, poorly fitted or top-dose-only effect, or another doubt; inactive = no such curve, though single readings can be large; an effect the other way counts as inactive or inconclusive; note: potency is the fitted concentration of half-maximal effect; 0% is about no effect; nearly all actives have a fitted effect of over 75% in size
* = called active by the depositor; ? = inconclusive; . = no result given. In the library only some 4.7% were active in any assay of this set; here they are far more common. Cut-off read from the data, not from the text of the source, unless noted: active = activation above about 30%; inactive = the rest.

SMILES	D1 PAM	D1 antagonist	TRHR enhancer-1	TRHR agonist-1	D1 ag	TRHR enhancer-2	TRHR agonist-2
Nc1ccc(/C=C/C(=O)c2cccs2)cc1	-7	-12	-15	52*	82*	?	21µM*
C/C(=N\NC(=O)CSc1nnc(C)s1)c1ccc(Cl)cc1	-3	2	43*	0	0	-2	1%
CCOC(=O)C1=C(CNCCc2ccc(Cl)cc2)NC(=O)NC1c1ccc2c(c1)OCO2 (stereo not given)	-2	9	41*	0	2	7	?
CC(C)NC(=O)NC(=O)COC(=O)c1cc(S(=O)(=O)N2CCCCC2)ccc1N1CCOCC1	-1	4	-5	-2	3	.	.
O=C(NCC(=O)N(c1ccccc1)C(C(=O)NC1CCCCC1)c1cccnc1)c1ccco1 (stereo not given)	0	3	-5	0	0	.	.
O=C(O)c1ccc(S(=O)(=O)N2CCSCC2)cc1	3	27	51*	0	5	-3	0%
O=c1[nH]c(-c2ccc(O)cc2)nc2scc(-c3cccs3)c12	-6	-18	47*	1	3	4	1%
CCOc1ccc(CCNC(=O)c2cc3cccc4c3n2CCS4)cc1	-2	0	4	0	0	.	.
CCCCC(=O)Nc1cccc(C(C)O)c1 (stereo not given)	-8	-4	0	0	2	.	.
Cc1cccc(NS(=O)(=O)c2cc3c4c(c2)CCN4C(=O)CC3)c1C	-5	11	45*	0	4	7	-1%
CCCCOc1c(Cl)cc(C(=O)N(Cc2ccc(C)o2)C2CCS(=O)(=O)C2)cc1Cl (stereo not given)	6	3	8	-1	23	.	.
CCN(CC)S(=O)(=O)c1ccc(N=NC2=C(O)CCCC2=O)cc1	2	-12	0	0	1	.	.
CC1(C)NC(=O)N(CC(O)Cn2nnc3ccccc32)C1=O (stereo not given)	1	0	51*	0	3	-1	0%
Cc1ccc(S(=O)(=O)N2CCOCC2)cc1NC(=O)C1=NN(c2ccccc2)C(=O)CC1	-4	2	-6	0	2	.	.
Cc1cc(/C=N/NC(=O)C(O)(c2ccccc2)c2ccccc2)c(C)n1-c1ccc(C(=O)O)cc1	-5	5	0	0	0	.	.
CCOCC(=O)Nc1ccc(C)c(Cl)c1	-4	21	62*	-1	2	-7	2%
CCn1c(SCC(=O)Nc2cccc(C(C)=O)c2)nnc1C(C)C	3	1	-4	39*	3	-4	-1%
COc1ccc(-c2noc(N3CCC(C(=O)Nc4ccccc4F)CC3)n2)cc1	-10	1	-4	0	-1	.	.
COc1ccc(CCNC(=O)CSc2nc(C)nc3c2c(=O)n(C)c(=O)n3C)cc1OC	-1	4	45*	0	5	-3	1%
CC(=O)c1nnn(-c2nc(N3CCCC3)nc(N(c3ccccc3)c3ccccc3)n2)c1C	1	14	45*	1	1	-3	4%
COc1ccc(C(CNC(=O)c2ccc(Cl)c(NC(=O)c3cccs3)c2)N2CCCC2)cc1 (stereo not given)	-3	-14	60*	1	7	-1	3%
O=C(Nc1ccc(CN2CCOCC2)cc1)c1ccc(F)cc1	0	1	56*	-1	2	8	-1%
CC1CCC2C(=O)N(c3cccc(C(=O)Nc4ccc(F)cc4)c3)C(=O)C2C1 (stereo not given)	-2	-24	57*	0	4	-1	2%
COC(=O)COc1ccc(S(=O)(=O)Nc2cc([N+](=O)[O-])ccc2C)cc1	-5	0	45*	0	5	4	-1%
CN(CC(=O)Nc1ccc(F)cc1)S(=O)(=O)c1ccc2c(c1)c(=O)n(C)c(=O)n2C	0	3	-6	0	1	.	.
SMILES	D1 PAM	D1 antagonist	TRHR enhancer-1	TRHR agonist-1	D1 ag	TRHR enhancer-2	TRHR agonist-2
CCN(CC(=O)Nc1c(F)cccc1F)C(=O)c1cccc(S(=O)(=O)N2CCCCCC2)c1	-10	-5	42*	0	1	-3	1%
O=c1ccc(-c2nc3ccccc3n2Cc2ccc(Cl)cc2)c[nH]1	6	-7	49*	1	1	-7	1%
COc1ccccc1C/C(N)=N/OC(=O)c1cccs1	9	2	47*	0	0	-2	-1%
Cc1sc2ncn(CC(=O)N3CCN(c4ccc(Cl)cc4)CC3)c(=O)c2c1S(=O)(=O)N1CCN(c2ncccn2)CC1	-1	0	-2	0	2	.	.
CC(=O)N/N=C/c1c(C)[nH]n(-c2ccccc2)c1=O	-9	-24	44*	-1	4	-4	5%
O=C(NN1C(=O)/C(=C/c2ccc(O)c(O)c2)SC1=S)c1ccccc1	1	12	10	29	26	?	?
Cn1c(=O)nc2n(-c3ccc(Cl)c(Cl)c3)c3cc(Cl)ccc3cc-2c1=O	0	4	13	1	0	.	.
CC(=O)N1c2ccc(S(=O)(=O)NCC3CCC(C(=O)N(C)Cc4ccccc4)CC3)cc2CC1C (stereo not given)	-5	2	4	0	5	.	.
O=C(NNC(=O)c1n[nH]c2ccccc12)c1ccccc1	2	-6	49*	0	5	?	7%
COc1ccc(Cl)cc1NC(=O)C1CCN(S(C)(=O)=O)CC1	-2	7	1	0	1	.	.
COc1ccc(-c2cc(C(F)(F)F)c3c(n2)sc2c(O)cc(=O)[nH]c23)c(OC)c1	-2	-15	8	34*	42*	4	?
O=C1CCCN1CCCNc1ncnc2c1cnn2-c1ccc(Cl)cc1	-1	-13	54*	0	8	-8	5%
Cc1[nH]c2ccc(C(=O)N3CCN(c4cccc(Cl)c4)CC3)cc2c1C	-7	-24	5	1	7	.	.
O=c1c2ccccc2c(/C=N/NS(=O)(=O)c2ccccc2)c(O)n1-c1ccccn1	-6	5	27	32*	21	-6	4%
COc1ccc(CNC(=O)CN(C(=O)CCC(=O)Nc2ccccn2)c2cccc(C)c2)cc1	6	25	44*	0	0	7	6%
